PubChem BioAssay (NCATS)
Where “and” joins values, the source holds several entries; their conditions need not be identical. Equal values may be shown once. Results filed as inconclusive are left out. The source holds several records for some structures; these can differ, active in one and inactive in another. Values without a mark were called inactive. Calls of active or inactive are those of the source. Calls follow the shape of the dose curve; as a rule, active = well fitted inhibition curve with a large enough effect; inconclusive = small, poorly fitted or top-dose-only effect; inactive = flat fitted curve, though single readings scatter.

Assays:
[1] = Drug repurposing screens with cells derived from glioblastoma tumor samples (AID 1345199); conditions: GBM patient neurospheres viability, ATP luminescence, 48 h; also: nearly all actives have a fitted effect of over 40% in size
How it was run: (§1)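 Primary testing used CD133+ neurospheres from four GBM patients, seven concentrations, 48 h exposure and ATP-based viability; confirmation added three slower-growing patient lines.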

[2] = tested on: astro; experiment: as above; conditions: viability, ATP luminescence, 48 h; series mostly up to 45.9 µM
How it was run: as §1

[3] = at 45.9 µM (top of the series), tumour line B
[4] = at 45.9 µM (top of the series), tumour line D
[5] = at 46 µM (top of the series), tumour line A
[6] = at 46.1 µM (top of the series), tumour line C
[7] = at 20 µM (top of the series), tumour line C
[8] = at 21.2 µM (top of the series), tumour line B
[9] = at 21.2 µM (top of the series), tumour line D
[10] = at 21.3 µM (top of the series), tumour line A
% is scaled to controls: 0 for no effect and ±100 for the full control effect; potency is read from the fitted curve at half-maximal effect.

What does the source list for Cc1cccc(C)c1NC(=O)CN(CC(=O)O)CC(=O)O?
activity, negative = cell killing [1, 3]: 1.75%; activity, negative = cell killing [1, 4]: -3.71%; activity, negative = cell killing [1, 5]: -11.4%; activity, negative = cell killing [1, 6]: -3.39%; Potency [2]: inactive

For Oc1ccc(C(O)CNCCCCCCNCC(O)c2ccc(O)c(O)c2)cc1O (centres undefined), which activity, negative = cell killing [1, 3] is on record?
Its activity, negative = cell killing is -10.1%.

What about the activity, negative = cell killing [1, 4] of the same compound?
Its activity, negative = cell killing is -27.7%.

With Nc1ccc(S(=O)(=O)NC(=O)c2ccccc2)cc1 as the compound, how does the activity, negative = cell killing [1, 7] read?
Its activity, negative = cell killing is -23.5%.

What about the activity, negative = cell killing [1, 8] of the same compound?
Its activity, negative = cell killing is -10.1%.

And the activity, negative = cell killing [1, 9]?
The activity, negative = cell killing was -27.1%.

What about the activity, negative = cell killing [1, 10] of the same compound?
The activity, negative = cell killing was -8.76%.

What about the Potency [2] of the same compound?
Its Potency is “inactive”.

Which results are given for C[C@H](NC(CCc1ccccc1)C(=O)O)C(=O)N1CCC[C@H]1C(=O)O (some centres undefined)?
activity, negative = cell killing [1, 3]: -5.92%; activity, negative = cell killing [1, 4]: 1.9%; activity, negative = cell killing [1, 5]: -1.54%; activity, negative = cell killing [1, 6]: -2.05%; Potency [2]: inactive

Which activity, negative = cell killing [1, 3] does the source give for CC1(C)Oc2ccc(C#N)cc2[C@@H](N2CCCC2=O)[C@@H]1O here?
The activity, negative = cell killing was -7.82% and 2.52%.

What about the activity, negative = cell killing [1, 4] of the same compound?
Its activity, negative = cell killing is -4.19% and -0.466%.

What about the activity, negative = cell killing [1, 5] of the same compound?
The activity, negative = cell killing was -32.5% and -12.3%.

What about the activity, negative = cell killing [1, 6] of the same compound?
Its activity, negative = cell killing is -7.78% and -4.72%.

And the Potency [2]?
Its Potency is “inactive”.

With Nc1ccc(S(=O)(=O)Nc2ccc(Cl)nn2)cc1 as the compound, how does the activity, negative = cell killing [1, 7] read?
Its activity, negative = cell killing is -15.3%.

What about the activity, negative = cell killing [1, 8] of the same compound?
Its activity, negative = cell killing is -15.4%.

What about the activity, negative = cell killing [1, 9] of the same compound?
The activity, negative = cell killing was -6%.

And the activity, negative = cell killing [1, 10]?
The activity, negative = cell killing was -27.3%.

And the activity, negative = cell killing [1, 3]?
Its activity, negative = cell killing is -5.57%.

And the activity, negative = cell killing [1, 4]?
Its activity, negative = cell killing is -3.89%.

What about the activity, negative = cell killing [1, 6] of the same compound?
Its activity, negative = cell killing is -7.4%.

What about the Potency [2] of the same compound?
Its Potency is “inactive”.

For OC[C@H]1O[C@@H](O[C@@H]2[C@@H](CO)O[C@](O)(CO)[C@H]2O)[C@H](O)[C@@H](O)[C@H]1O, which activity, negative = cell killing [1, 3] is on record?
Its activity, negative = cell killing is -1.82%.

And the activity, negative = cell killing [1, 4]?
Its activity, negative = cell killing is 8.93%.

And the activity, negative = cell killing [1, 5]?
The activity, negative = cell killing was -20.9%.

What about the activity, negative = cell killing [1, 6] of the same compound?
The activity, negative = cell killing was -24.2%.

What about the Potency [2] of the same compound?
Its Potency is “inactive”.

With CNCCCC1c2ccccc2C=Cc2ccccc21 as the compound, how does the activity, negative = cell killing [1, 7] read?
Its activity, negative = cell killing is 3.37%.

And the Potency ([1]; tumour line A)?
The Potency was 6.31 µM (active).

For C=Cc1c(C)c2cc3[nH]c(cc4nc(cc5nc(cc1[nH]2)C(C)=C5CCC(=O)O)C(CCC(=O)O)=C4C)c(C)c3C=C, which activity, negative = cell killing [1, 3] is on record?
Its activity, negative = cell killing is -11.3%.

What about the activity, negative = cell killing [1, 4] of the same compound?
The activity, negative = cell killing was -20.2%.

What about the activity, negative = cell killing [1, 5] of the same compound?
The activity, negative = cell killing was -14%.

And the activity, negative = cell killing [1, 6]?
Its activity, negative = cell killing is -7.06%.

What about the Potency [2] of the same compound?
The Potency was “inactive”.

Which results are given for C[C@@H](O)[C@H](N)C(=O)O?
activity, negative = cell killing [1, 3]: -15.7%; activity, negative = cell killing [1, 4]: -16.8%; activity, negative = cell killing [1, 5]: -29.7%; activity, negative = cell killing [1, 6]: 2.15%; Potency [2]: inactive

Which activity, negative = cell killing [1, 3] does the source give for O=c1[nH]c(=O)c2[nH]c(=O)[nH]c2[nH]1 here?
The activity, negative = cell killing was -17.6% and -20.9%.

And the activity, negative = cell killing [1, 4]?
Its activity, negative = cell killing is 16.7% and -10.4%.

And the activity, negative = cell killing [1, 5]?
The activity, negative = cell killing was -18.4% and -8.7%.

And the activity, negative = cell killing [1, 6]?
Its activity, negative = cell killing is -21% and -10.6%.

And the Potency [2]?
Its Potency is “inactive”.

Which activity, negative = cell killing [1, 3] does the source give for CC(=O)CCC(=O)O here?
The activity, negative = cell killing was -11.2%.

What about the activity, negative = cell killing [1, 4] of the same compound?
Its activity, negative = cell killing is -13.2%.

And the activity, negative = cell killing [1, 5]?
Its activity, negative = cell killing is -21%.

What about the activity, negative = cell killing [1, 6] of the same compound?
The activity, negative = cell killing was -0.404%.

What about the Potency [2] of the same compound?
The Potency was “inactive”.

For O=C(O)c1ccccc1O, which activity, negative = cell killing [1, 3] is on record?
Its activity, negative = cell killing is -1.6% and -1.62%.

And the activity, negative = cell killing [1, 4]?
Its activity, negative = cell killing is -9.17% and -18.2%.

What about the activity, negative = cell killing [1, 5] of the same compound?
Its activity, negative = cell killing is -20.3%.

And the activity, negative = cell killing [1, 6]?
Its activity, negative = cell killing is -6.51% and 1.73%.

And the Potency [2]?
Its Potency is “inactive”.

For NS(=O)(=O)c1cc2c(cc1Cl)NC(CSCc1ccccc1)=NS2(=O)=O, which activity, negative = cell killing [1, 7] is on record?
Its activity, negative = cell killing is 5.29%.

What about the activity, negative = cell killing [1, 8] of the same compound?
Its activity, negative = cell killing is -6.25%.

What about the activity, negative = cell killing [1, 9] of the same compound?
The activity, negative = cell killing was -24.5%.

What about the activity, negative = cell killing [1, 10] of the same compound?
The activity, negative = cell killing was -18.3%.

What about the Potency [2] of the same compound?
The Potency was “inactive”.

For Cc1ncc(COP(=O)(O)O)c(C=O)c1O, which activity, negative = cell killing [1, 3] is on record?
Its activity, negative = cell killing is -4.54%.

What about the activity, negative = cell killing [1, 4] of the same compound?
Its activity, negative = cell killing is 0.448%.

What about the activity, negative = cell killing [1, 5] of the same compound?
The activity, negative = cell killing was -18.9%.

And the activity, negative = cell killing [1, 6]?
The activity, negative = cell killing was 13%.

And the Potency [2]?
The Potency was “inactive”.

For O=C1OC(OC(=O)c2cccnc2Nc2cccc(C(F)(F)F)c2)c2ccccc21 (centres undefined), which activity, negative = cell killing [1, 3] is on record?
The activity, negative = cell killing was -18.8%.

And the activity, negative = cell killing [1, 4]?
The activity, negative = cell killing was 3.71%.

For CC(=O)NC(Cc1ccccc1)C(=O)O (centres undefined), which activity, negative = cell killing [1, 3] is on record?
Its activity, negative = cell killing is -12.3%.

What about the activity, negative = cell killing [1, 4] of the same compound?
The activity, negative = cell killing was -6.53%.

What about the activity, negative = cell killing [1, 5] of the same compound?
Its activity, negative = cell killing is -20.1%.

And the activity, negative = cell killing [1, 6]?
Its activity, negative = cell killing is -23.9%.

What about the Potency [2] of the same compound?
The Potency was “inactive”.

Which activity, negative = cell killing [1, 6] does the source give for O=Cc1ccccc1C=O here?
The activity, negative = cell killing was -17%.

And the Potency ([1]; tumour line D)?
Its Potency is 35.5 µM (active).

With N[C@H]1C(O)O[C@H](CO)[C@@H](O)[C@@H]1O (some centres undefined) as the compound, how does the activity, negative = cell killing [1, 3] read?
The activity, negative = cell killing was -5.64%.

What about the activity, negative = cell killing [1, 4] of the same compound?
The activity, negative = cell killing was 4.44%.

What about the activity, negative = cell killing [1, 5] of the same compound?
Its activity, negative = cell killing is -25.4%.

What about the activity, negative = cell killing [1, 6] of the same compound?
Its activity, negative = cell killing is -6.46%.

What about the Potency [2] of the same compound?
Its Potency is “inactive”.

Which activity, negative = cell killing [1, 6] does the source give for C[C@]12CC[C@@H]3c4ccc(O)cc4CC[C@H]3[C@@H]1CC[C@@H]2OC(=O)CCC1CCCC1 here?
Its activity, negative = cell killing is -26.4% and -9.85%.

And the Potency ([1]; tumour line A)?
Its Potency is 7.94 µM (active) and 22.4 µM (active).

And the Potency ([1]; tumour line B)?
The Potency was 35.5 µM (active).

What about the Potency ([1]; tumour line D) of the same compound?
The Potency was 35.5 µM (active) and 20 µM (active).

What does the source list for [O-][n+]1cccc(CO)c1?
activity, negative = cell killing [1, 3]: -6.72%; activity, negative = cell killing [1, 4]: -10.2%; activity, negative = cell killing [1, 5]: -20.8%; activity, negative = cell killing [1, 6]: -13.8%; Potency [2]: inactive

With CN(C)CCCN1c2ccccc2CCc2ccccc21 as the compound, how does the activity, negative = cell killing [1, 6] read?
Its activity, negative = cell killing is -2.23%.

And the Potency ([1]; tumour line A)?
The Potency was 4.47 µM (active).

What about the Potency ([1]; tumour line D) of the same compound?
The Potency was 12.6 µM (active).

For COCCOC(=O)C1=C(C)NC(C)=C(C(=O)OC/C=C/c2ccccc2)C1c1cccc([N+](=O)[O-])c1 (centres undefined), which activity, negative = cell killing [1, 3] is on record?
The activity, negative = cell killing was 2.48%.

What about the Potency ([1]; tumour line A) of the same compound?
The Potency was 3.55 µM (active).

What about the Potency ([1]; tumour line C) of the same compound?
The Potency was 18.4 µM (active).

And the Potency ([1]; tumour line D)?
Its Potency is 12.6 µM (active).

With CC1=C(C/C=C(\C)CCC[C@H](C)CCC[C@H](C)CCCC(C)C)C(=O)c2ccccc2C1=O as the compound, how does the activity, negative = cell killing [1, 6] read?
The activity, negative = cell killing was -10.9%.

What about the Potency ([1]; tumour line A) of the same compound?
The Potency was 11.2 µM (active).

Which activity, negative = cell killing [1, 3] does the source give for NC1[C@H]2CN(c3nc4c(cc3F)c(=O)c(C(=O)O)cn4-c3ccc(F)cc3F)C[C@@H]12 (some centres undefined) here?
The activity, negative = cell killing was -29.1%.

With OCCN1CCN(CCCN2c3ccccc3Sc3ccc(Cl)cc32)CC1 as the compound, how does the activity, negative = cell killing [1, 7] read?
The activity, negative = cell killing was -18%.

What about the Potency ([1]; tumour line A) of the same compound?
The Potency was 3.16 µM (active).

What about the Potency ([1]; tumour line B) of the same compound?
The Potency was 8.91 µM (active).

And the Potency ([1]; tumour line D)?
The Potency was 10 µM (active).
